Test results published in PubChem BioAssay (NCI).
Compounds without any hit were thinned out: in the full panel of roughly 83,000, 20% have a hit.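 The test compound was applied at a single concentration to cells in 96-well plates for 48 hours, and percent growth was recorded.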 Calls of active or inactive are those of the source. The calls were made as follows: active = growth percent below 10; inactive = the rest.

Key:
Assay in all cases: NCI-60 one-dose screen, 48 h (100 = growth as untreated, 0 = no growth, -100 = all killed)
Settings in all cases: 10 µM unless noted
NCI-H23 lung = system: NCI-H23 lung
NCI-H226 lung = system: NCI-H226 lung
NCI-H322M lung = system: NCI-H322M lung
HOP-62 NSCLC = system: HOP-62 NSCLC
NCI-H460 lung = system: NCI-H460 lung
HOP-92 NSCLC = system: HOP-92 NSCLC
NCI-H522 lung = system: NCI-H522 lung
A549/ATCC NSCLC = system: A549/ATCC NSCLC
786-0 renal = system: 786-0 renal
COLO 205 colon = system: COLO 205 colon

Measured: growth

O=C1NC(=O)C(=Cc2cn(CCCCCCn3c4ccccc4c(=O)c4ccccc43)c3ccccc23)C(=O)N1
inactive: NCI-H23 lung 82.5% | NCI-H226 lung 67.2% | NCI-H322M lung 85.8% | HOP-62 NSCLC 86.7% | NCI-H460 lung 34.2% | HOP-92 NSCLC 96.1% | NCI-H522 lung 73.3% | A549/ATCC NSCLC 92.4% | 786-0 renal 96.8% | COLO 205 colon 92.3%

COC(=O)[C@@H](C)C[C@H](Cc1ccccc1)NC(=O)c1csc([C@@H](C[C@H](C(C)C)N(C)C(=O)[C@@H](NC(=O)[C@H]2CCCCN2C)C(C)C)OC(C)=O)n1
active: HOP-62 NSCLC 0.881% | NCI-H460 lung 2.4% | HOP-92 NSCLC -13.5% | NCI-H522 lung -31.7% | 786-0 renal 4.12% | COLO 205 colon -69.9%
inactive: NCI-H23 lung 23.7% | NCI-H226 lung 32.4% | NCI-H322M lung 46.8% | A549/ATCC NSCLC 14%

CCC(C)(C)[C@H](NC(=O)[C@H]1CCCCN1C)C(=O)N(C)[C@H](C[C@@H](OC(C)=O)c1nc(C(=O)N[C@@H](Cc2ccccc2)C[C@H](C)C(=O)O)cs1)C(C)C
active: NCI-H226 lung -44.7% | NCI-H460 lung 5.25% | NCI-H522 lung -32.1% | COLO 205 colon -51.2%
inactive: NCI-H23 lung 29.8% | NCI-H322M lung 41.5% | HOP-62 NSCLC 15% | HOP-92 NSCLC 19.4% | A549/ATCC NSCLC 13.1% | 786-0 renal 10.8%

c1cnc2[nH]cc(-c3csc(-c4cn(CCCCN5CCOCC5)c5ccccc45)n3)c2c1
inactive: NCI-H23 lung 81.1% | NCI-H226 lung 72.4% | NCI-H322M lung 79% | HOP-62 NSCLC 52.8% | NCI-H460 lung 31.4% | HOP-92 NSCLC 32% | NCI-H522 lung 49.1% | A549/ATCC NSCLC 56.9% | 786-0 renal 54%
active: COLO 205 colon -77.6%

COC(=O)[C@@H](C)C[C@H](Cc1ccccc1)NC(=O)c1csc([C@@H](C[C@H](C(C)C)N(C)C(=O)[C@H](C)NC(=O)[C@H]2CCCCN2C)OC(C)=O)n1
inactive: NCI-H23 lung 46% | NCI-H226 lung 61% | NCI-H322M lung 40.6% | HOP-62 NSCLC 32.6% | NCI-H460 lung 12% | HOP-92 NSCLC 40.4% | A549/ATCC NSCLC 46.6% | 786-0 renal 35%
active: NCI-H522 lung 8.96% | COLO 205 colon -16.2%

Cc1c(O)c(CN(CCCl)CCCl)cc(CN(CCCl)CCCl)c1O
inactive: NCI-H23 lung 102% | NCI-H226 lung 95.6% | NCI-H322M lung 94.8% | HOP-62 NSCLC 102% | NCI-H460 lung 31.4% | HOP-92 NSCLC 47.3% | NCI-H522 lung 79.4% | A549/ATCC NSCLC 67.8% | 786-0 renal 99.6% | COLO 205 colon 78.1%

COC(=O)[C@@H](C)C[C@H](Cc1ccccc1)NC(=O)c1csc([C@@H](C[C@H](C(C)C)N(C)C(=O)[C@@H](NC(=O)C23CC(NC(C)=O)(C2)C3)C2CC2)OC(C)=O)n1
active: NCI-H522 lung 2.4%
inactive: NCI-H23 lung 60.2% | NCI-H226 lung 107% | NCI-H322M lung 105% | HOP-62 NSCLC 67.9% | NCI-H460 lung 36.6% | HOP-92 NSCLC 38.5% | A549/ATCC NSCLC 93.5% | 786-0 renal 65% | COLO 205 colon 32.5%

CCOC(=O)CCN(C)C1=Nc2ccc(Cl)cc2C(c2ccccc2)=[N+]([O-])C1
inactive: NCI-H23 lung 101% | NCI-H226 lung 104% | NCI-H322M lung 98.4% | HOP-62 NSCLC 96.6% | NCI-H460 lung 106% | HOP-92 NSCLC 98.6% | NCI-H522 lung 70.9% | A549/ATCC NSCLC 100% | 786-0 renal 117% | COLO 205 colon 129%

O=C(CN1CCN(C(=O)c2ccco2)CC1)Nc1ccc(Cl)cc1C(=O)c1ccccc1Cl
inactive: NCI-H23 lung 85.3% | NCI-H226 lung 95.1% | NCI-H322M lung 98.2% | HOP-62 NSCLC 105% | NCI-H460 lung 104% | HOP-92 NSCLC 73.9% | NCI-H522 lung 67.7% | A549/ATCC NSCLC 77.2% | 786-0 renal 95.8% | COLO 205 colon 95.9%

Cn1cc(-c2csc(-c3cn(CCCCN4CCCCC4)c4ccccc34)n2)c2cccnc21
inactive: NCI-H23 lung 42.7% | NCI-H226 lung 68.2% | NCI-H322M lung 88.2% | HOP-62 NSCLC 51.6% | HOP-92 NSCLC 46.3% | NCI-H522 lung 48%
active: NCI-H460 lung -44.9% | A549/ATCC NSCLC -47.1% | 786-0 renal -85.1% | COLO 205 colon -73.7%

CC1=C(O)[C@@](C)(CCCCC[C@H](C)CCCCc2ccc(O)cc2)OOC1=O
inactive: NCI-H23 lung 85.2% | NCI-H226 lung 107% | NCI-H322M lung 94.6% | HOP-62 NSCLC 91.1% | NCI-H460 lung 108% | HOP-92 NSCLC 75.2% | NCI-H522 lung 64.5% | A549/ATCC NSCLC 96.9% | 786-0 renal 105% | COLO 205 colon 107%

CN(C)CCCOc1ccc2c(c1)c(C(=O)C(=O)NCCO)cn2Cc1ccccc1
inactive: NCI-H23 lung 95.6% | NCI-H226 lung 103% | NCI-H322M lung 105% | HOP-62 NSCLC 100% | NCI-H460 lung 105% | HOP-92 NSCLC 92.1% | NCI-H522 lung 99% | A549/ATCC NSCLC 105% | 786-0 renal 93.3% | COLO 205 colon 107%
